26S disassembly: blocks ATP-dependent breakdown of the yeast 26S proteasome; inhibition of disassembly, % (concentration not given with the values); 24,000 tested, 0.2% active; AID 751; anti-FLAG beads, GFP-proteasome disassembly, flow cytometry;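 active means inhibition of disassembly above about 33%, limit read from the data; inconclusive means likely self-fluorescent, control bead median signal at least 40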;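 further: plate controls were ATP control with full disassembly for no effect and ATP-gamma-S intact proteasomes for full effect; higher percent means more bead fluorescence retained so stronger block of disassembly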
S aureus QS inh: blocks AIP-induced quorum sensing reporter in S. aureus; AID 527; inhibition, % at 2 µM; S. aureus RN6390 RNAIII-GFP reporter, flow cytometry 3 h; 24,000 tested, 0.3% active;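 active means share of bacteria positive for the green fluorescent reporter and its mean brightness both inhibited by 50% or more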;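 further: 0% = AIP-stimulated control and 100% = unstimulated bacteria without AIP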
Starred values were filed as active, the others as inactive. Rows were chosen to be rich in hits. Some 0.45% of all compounds tested hit in one or more screens of this group.

Screening CCc1ccc2[nH]c(=O)c(CN(CCCN3CCOCC3)C(=O)Nc3cccc(Cl)c3)cc2c1 returned S aureus QS inh 60.1*.
`CCOC(=O)CSc1cc(=O)n(C)c2cc(Cl)ccc12` gave 26S disassembly -0.2 and S aureus QS inh 0.4.
For O=C(C1CCN(S(=O)(=O)c2cccc3cccnc23)CC1)N1CCN(c2ccc(Cl)cc2)CC1 the results were 26S disassembly -1.3 and S aureus QS inh 8.2.
Screening O=C(Nc1ccccc1)N(CCCN1CCOCC1)Cc1cc2cc3c(cc2[nH]c1=O)OCCO3 returned 26S disassembly -4.0 and S aureus QS inh 1.8.
`Cc1ccc(C)c2[nH]c(=O)c(CN(CCN3CCCC3)C(=O)Nc3cccc(Cl)c3)cc12` gave 26S disassembly inconclusive and S aureus QS inh 84.4*.
`O=C(NCCC1=CCCCC1)C(=O)NCC(c1ccco1)N1CCN(c2ccccc2F)CC1` (stereo unspecified) gave S aureus QS inh 0.6.
`CC(CCc1ccccc1)NC(=O)CSc1nc(N)cc(N)n1` (stereo unspecified) gave 26S disassembly 2.8 and S aureus QS inh 1.5.
CC[C@H]1OC(=O)C[C@@H](O)[C@H](C)[C@@H](O[C@@H]2O[C@H](C)C[C@H](N(C)C)[C@H]2O)[C@@H](CC=O)C[C@@H](C)C(=O)C=C[C@]2(C)O[C@H]2[C@@H]1C was read as 26S disassembly -0.1 and S aureus QS inh 51.2*.
Screening CCOc1ccc(NC(=O)C2CCCN(S(=O)(=O)c3c(C)nn(C)c3C)C2)cc1 (stereo unspecified) returned 26S disassembly inconclusive and S aureus QS inh 96.0*.
For CCc1ccc(Nc2cc(=O)n(C3CCCCC3)c(=O)[nH]2)cc1 the results were 26S disassembly 17.6 and S aureus QS inh 9.2.
`Cc1ccc(-c2nc(CS(=O)CC(=O)NCCN3CCCC3)c(C)o2)cc1` (stereo unspecified) gave 26S disassembly -0.2 and S aureus QS inh -10.5.
CCC(=O)O[C@@H]1CC(=O)O[C@H](C)CC=CC=C[C@@H](O)[C@H](C)C[C@H](CC=O)[C@H](O[C@H]2O[C@H](C)[C@@H](O[C@H]3C[C@@](C)(O)[C@@H](OC(=O)CC)[C@H](C)O3)[C@H](N(C)C)[C@H]2O)[C@H]1OC was read as 26S disassembly -0.4 and S aureus QS inh 51.2*.
`COc1ccc2oc(=O)c(C(=O)N3CCN(C45CC6CC(CC(C6)C4)C5)CC3)cc2c1` gave 26S disassembly 1.6 and S aureus QS inh 8.4.
O=C(Nc1ccccc1C(F)(F)F)N1CCN(c2ccc3nnc(-c4ccc(F)cc4)n3n2)CC1 was read as 26S disassembly 5.4 and S aureus QS inh -4.8.
`CC(=O)N1C(=O)C(=C2C=C(C)OC(C)=C2)c2ccccc21` gave 26S disassembly 85.2* and S aureus QS inh -0.3.
For CCCn1c(=NC(C)=O)c(C#N)cc2c(=O)n3cccc(C)c3nc21 the results were 26S disassembly 66.9* and S aureus QS inh -4.9.
CC(=O)N1CCc2cc(S(=O)(=O)NC(CC(C)C)C(=O)Nc3ccc4c(c3)OCCO4)ccc21 (stereo unspecified) was read as 26S disassembly inconclusive and S aureus QS inh -1.2.
CCOC(=O)c1c(COc2ccccc2)oc2ccc(O)cc12 was read as S aureus QS inh 5.1.
Screening O=C(NCCc1c[nH]c2ccccc12)C(=O)NCC(c1ccco1)N1CCN(c2ccccc2)CC1 (stereo unspecified) returned S aureus QS inh 0.0.
`O=C(Nc1nc2c(s1)CCc1ccccc1-2)c1cccs1` gave 26S disassembly 1.4 and S aureus QS inh 79.2*.
CCc1ccc2[nH]c(=O)c(CN(CCCN3CCOCC3)C(=O)Nc3ccc(Cl)cc3)cc2c1 was read as S aureus QS inh 93.5*.
CCCCCC(=O)N1CC2(CC)CN(C(=O)CCCCC)CC(CC)(C1)C2=O was read as 26S disassembly -1.4 and S aureus QS inh -0.3.
`Cc1cccc(-n2ncc3c(N4CCN(c5nc(C)cc(C)n5)CC4)ncnc32)c1` gave 26S disassembly 0.7 and S aureus QS inh -1.3.
Cc1ccc(S(=O)(=O)Cn2nnnc2CN(Cc2ccco2)CC2CCCO2)cc1 (stereo unspecified) was read as 26S disassembly 1.4 and S aureus QS inh -0.2.
For CCOc1ccc(Oc2ccc(C(F)(F)F)cc2N)cc1 the results were S aureus QS inh -0.1.
Cc1cccc(C2N(c3ccc(F)cc3)C(=O)C3CCCN32)c1 (stereo unspecified) was read as 26S disassembly 60.8* and S aureus QS inh -4.4.
For CCCC(=O)Nc1cc(C)c2c(=O)oc3ccccc3c2n1 the results were 26S disassembly 4.8 and S aureus QS inh 1.2.
`Cc1cccn2c(=O)c3cc(C(=O)N4CCN(c5ccccc5)CC4)n(C)c3nc12` gave 26S disassembly 3.6 and S aureus QS inh -3.8.
`COc1cccc(Oc2cnc(N)nc2-c2ccc(OC)cc2O)c1` gave 26S disassembly 0.1 and S aureus QS inh 61.8*.
Screening COc1cc(NS(=O)(=O)c2ccc(Br)s2)cc(OC)c1 returned 26S disassembly 5.3 and S aureus QS inh -4.1.
For C[C@H]1C[C@@H]2[C@H]([C@@H](O)C[C@@]3(C)[C@H]2CC[C@]3(O)C(=O)CO)[C@@]2(C)C=CC(=O)C=C12 the results were 26S disassembly 0.3 and S aureus QS inh -0.1.

From PubChem
